Some test systems named below: K-562 leukemia; MALME-3M melanoma; MDA-MB-231 breast; RXF 393 renal; SF-268 CNS; SF-295 CNS; SF-539 CNS; UACC-257 melanoma; M14 melanoma; SNB-75 CNS; SNB-19 CNS; U251 CNS; SK-MEL-5 melanoma; UACC-62 melanoma; LOX IMVI melanoma; SK-MEL-28 melanoma; HT29 colon; PC-3 prostate; SK-MEL-2 melanoma; HCT-15 colon.
Holding throughout (test): NCI-60 one-dose screen, 48 h (100 = growth as untreated, 0 = no growth, -100 = all killed)
Conditions in all cases: 10 µM unless noted

Compounds without any hit were thinned out: in the full panel of roughly 83,000, 20% have a hit.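 Negative percent growth values reflect cell death: -40 means 40% of the cells present at the start died, and -100 means all died.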 A number with no mark means an inactive call. Activity calls are given as the source filed them. The calls were made as follows: active = growth percent below 10; inactive = the rest.

Data on eight molecules can be found in PubChem BioAssay (NCI).

For the molecule `COC(=O)CCC1=C(C)/C(=C/c2[nH]c(-c3ccc[nH]3)cc2OC)N=C1C`, the growth is -16.4% (active) in the test with K-562 leukemia; -38.1% (active) in the test with MALME-3M melanoma; -17% (active) with MDA-MB-231 breast; 24.1% in the test with RXF 393 renal; 21.9% with SF-268 CNS; -30% (active) in the test with SF-295 CNS. In addition, the growth with SF-539 CNS was 18.7%; in the test on UACC-257 melanoma it was -16.4% (active); in the test with M14 melanoma, 4.36% (active); in the test on SNB-75 CNS, -32% (active); with SNB-19 CNS, 44.7%; in the test on U251 CNS, -1.49% (active). Also, the growth was -92% (active) in the test with SK-MEL-5 melanoma, -49.6% (active) in the test with UACC-62 melanoma, -64.3% (active) in the test with LOX IMVI melanoma and -0.539% (active) in the test with SK-MEL-28 melanoma.

As for `O=C(CSCC(=O)N/N=C/c1ccccc1O)N/N=C\c1ccccc1O`, the growth in the test on K-562 leukemia was 10.8%; in the test with MALME-3M melanoma, 2.43% (active); with MDA-MB-231 breast, 42.7%; in the test with RXF 393 renal, 44.8%; in the test with SF-268 CNS, 28.9%; in the test on SF-295 CNS, 35.5%. Further, the growth in the test with SF-539 CNS was 25.6%; in the test with UACC-257 melanoma, 25.6%; with M14 melanoma, -4.57% (active); with HT29 colon, 42.7%; with SNB-75 CNS it was 36.8%; with SNB-19 CNS, 31.2%. Moreover, the growth with U251 CNS was 26.8%; in the test with PC-3 prostate, 25%; with SK-MEL-5 melanoma, 24%; in the test with UACC-62 melanoma, 11.2%; in the test on LOX IMVI melanoma it was 12.4%; with SK-MEL-28 melanoma, 40.4%. Further, in the test on SK-MEL-2 melanoma, the growth is 16.7%.

Turning to `O=C(CCc1nnc(Cn2cncn2)o1)c1nc2ccccc2[nH]1`, the growth in the test with K-562 leukemia was 104%; in the test on MALME-3M melanoma, 92%; with MDA-MB-231 breast, 98.7%; in the test on RXF 393 renal, 121%; in the test with SF-268 CNS, 105%; in the test on SF-295 CNS it was 103%. Also, the growth with SF-539 CNS was 103%; in the test on UACC-257 melanoma, 112%; with M14 melanoma it was 111%; in the test with HCT-15 colon, 102%; in the test on SNB-75 CNS it was 99.1%; in the test on SNB-19 CNS it was 111%. Besides, the growth with U251 CNS is 103%; in the test on SK-MEL-5 melanoma it was 105%; with UACC-62 melanoma, 97.9%; in the test on LOX IMVI melanoma it was 94.4%; in the test on SK-MEL-28 melanoma, 105%.

As for `COc1ccc2c(c1)C(=O)/C(=C/c1ccc([N+](=O)[O-])s1)O2`, the growth in the test on K-562 leukemia was 3.01% (active); in the test with MALME-3M melanoma it was -46.3% (active); with MDA-MB-231 breast, -71.1% (active); in the test on RXF 393 renal, -63% (active); in the test on SF-268 CNS, -72.7% (active); in the test with SF-295 CNS it was 5.53% (active). In addition, the growth with SF-539 CNS is -46.2% (active); in the test on UACC-257 melanoma, -0.975% (active); with M14 melanoma it was -20.6% (active); with HT29 colon, -22.7% (active); in the test on SNB-75 CNS, 12.2%; in the test with SNB-19 CNS it was -5.72% (active). Moreover, the growth in the test with U251 CNS is -50.7% (active); in the test with PC-3 prostate it was -15.7% (active); in the test on SK-MEL-5 melanoma it was -13.5% (active); with UACC-62 melanoma, -48% (active); with LOX IMVI melanoma it was -24.9% (active); in the test with SK-MEL-28 melanoma, -33.9% (active). For the same molecule, the growth in the test on SK-MEL-2 melanoma was -49.1% (active).

Turning to `CCCc1cccc(CCC)c1O`, the growth is 104% in the test with K-562 leukemia; 131% with MALME-3M melanoma; 125% with MDA-MB-231 breast; 121% in the test with RXF 393 renal; 109% in the test with SF-268 CNS; 91.4% in the test on SF-295 CNS. The growth in the test on SF-539 CNS was 118%; with UACC-257 melanoma, 93.3%; in the test on HCT-15 colon it was 107%; with HT29 colon it was 103%; in the test on SNB-75 CNS, 118%; in the test with SNB-19 CNS, 109%. For the same molecule, the growth was 85.7% in the test with U251 CNS; 100% in the test with PC-3 prostate; 104% with SK-MEL-5 melanoma; 107% with UACC-62 melanoma; 100% in the test with LOX IMVI melanoma; 117% in the test on SK-MEL-28 melanoma. For the same molecule, in the test with SK-MEL-2 melanoma, the growth was 133%.

For the molecule `Nc1c2ccccc2nc2ccccc12` (tested in a mixture with another compound), the growth in the test on K-562 leukemia was 15.3%; with MALME-3M melanoma it was 27%; in the test on MDA-MB-231 breast it was 15.9%; with RXF 393 renal, -2.81% (active); with SF-268 CNS, 19.2%; in the test on SF-295 CNS, 24.4%. The growth with SF-539 CNS is 27.5%; in the test on UACC-257 melanoma, -11.3% (active); in the test with M14 melanoma, 17.1%; in the test with HT29 colon it was 0.0152% (active); in the test on SNB-75 CNS it was 31.9%; in the test on SNB-19 CNS, 29.4%. The growth with U251 CNS was 13.7%; with PC-3 prostate, 17%; in the test with UACC-62 melanoma, 5.82% (active); in the test on SK-MEL-28 melanoma, 36.2%; in the test with SK-MEL-2 melanoma it was -5.63% (active).

For the molecule `O=C1Nc2ccccc2C12Nc1cc(Cl)ccc1S2` (centres undefined), the growth was 39.7% in the test with K-562 leukemia; 81.8% in the test with MALME-3M melanoma; 85.4% with MDA-MB-231 breast; 121% with RXF 393 renal; 87.8% in the test with SF-268 CNS; 78.8% in the test with SF-295 CNS. Also, the growth was 86.5% in the test with SF-539 CNS; 138% in the test on UACC-257 melanoma; 91.6% with M14 melanoma; 95.4% with HT29 colon; 59.8% with SNB-75 CNS; 94% in the test with SNB-19 CNS. Moreover, the growth in the test on U251 CNS was 98.5%; with PC-3 prostate, 44.5%; in the test on SK-MEL-5 melanoma, 81.7%; in the test on UACC-62 melanoma, 80.9%; with LOX IMVI melanoma it was 86.3%; in the test with SK-MEL-28 melanoma, 138%. Further, the growth in the test with SK-MEL-2 melanoma was 130%.

In the case of `COc1ccc2nccc(/C=C/c3ccnc4ccc(OC)cc34)c2c1`, the growth in the test with K-562 leukemia was 52.5%; in the test on MALME-3M melanoma, 146%; in the test on MDA-MB-231 breast, 114%; in the test with RXF 393 renal, 37.4%; with SF-268 CNS it was 71.3%; with SF-295 CNS, 129%. For the same molecule, the growth was 106% in the test with SF-539 CNS; 153% in the test on UACC-257 melanoma; 110% in the test on M14 melanoma; 101% in the test with HCT-15 colon; 102% in the test with SNB-75 CNS; 109% in the test on SNB-19 CNS. Also, the growth in the test with U251 CNS was 107%; in the test on SK-MEL-5 melanoma it was 116%; in the test on UACC-62 melanoma it was 109%; in the test on LOX IMVI melanoma, 106%; in the test with SK-MEL-28 melanoma, 92.8%; in the test on SK-MEL-2 melanoma, 112%.
